# Assay results: PubChem BioAssay
# Active and inactive are the calls of the source. Rule as the data show it, unless noted: active = inhibition above about 80%; inactive = the rest.
# Key:
# [1] = viability rescue of complex I mutant cybrids, primary screen, cell-based, galactose medium, ATP luminescence (AID 1645843;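 active = z-score of at least 1.8 in each of two replicates, scored against plate mean and spread of sample wells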;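 also: positive z means more ATP and so rescue of galactose-driven cybrid death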); details: complex I mutant cybrid cells, 72 h, stronger effect = higher value
# [2] = LFS_MB_P medulloblastoma growth inhibition, cell-based, chromothripsis tumors, cisplatin or BGB combos (AID 1671449); details: LFS_MB_P medulloblastoma cells;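 also: cells exposed for 96 hours; 0% = vehicle DMSO and 100% = killing by high DMSO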
# [3] = HDN33 neuroblastoma growth inhibition, cell-based, chromothripsis tumors, cisplatin or BGB combos (AID 1671450); details: HDN33 neuroblastoma cells, stronger effect = higher value;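 also: cells exposed to compound for four days; 0% = vehicle DMSO and 100% = cell killing by high DMSO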
# [4] = ICB984 medulloblastoma cell growth inhibition, synergistic combos for chromothripsis tumors, cisplatin or BGB combos (AID 1671451; call rule not given here;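 also: cells exposed for 96 hours before readout; 0% = vehicle DMSO and 100% = killing by high DMSO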); details: ICB984 medulloblastoma cells, drug combinations, stronger effect = higher value
# [5] = LFS_MB_1R medulloblastoma cell growth inhibition, synergistic combos for chromothripsis tumors, cisplatin or BGB combos (AID 1671452); details: LFS_MB_1R medulloblastoma cells, stronger effect = higher value;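 also: cells exposed for 96 hours before readout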
# [6] = HTB85 osteosarcoma cell growth inhibition, synergistic combos for chromothripsis tumors, BGB or cisplatin IC20 combos (AID 1671453); details: HTB85 osteosarcoma cells, drug combinations, stronger effect = higher value;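 also: cells exposed for 96 hours before readout; 0% = vehicle DMSO and 100% = high DMSO killing control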
# [7] = CRL2098 osteosarcoma cell growth inhibition, synergistic combos for chromothripsis tumors, BGB or cisplatin IC20 combos (AID 1671454); details: CRL2098 osteosarcoma cells, drug combinations, stronger effect = higher value;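 also: cells exposed for 96 h before readout; 0% = vehicle DMSO and 100% = killing by high DMSO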
# [8] = HD-MB03 medulloblastoma cell growth inhibition, synergistic combos for chromothripsis tumors, BGB or cisplatin IC20 combos (AID 1671455; in the data active = inhibition above about 83%;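 also: 0% = vehicle DMSO and 100% = high DMSO as cytotoxic control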); details: HD-MB03 medulloblastoma cells, stronger effect = higher value
# [9] = UWB1.289 ovarian carcinoma cell growth inhibition, synergistic combos for chromothripsis tumors, BGB or cisplatin combos (AID 1671456); details: UWB1.289 ovarian carcinoma cells, stronger effect = higher value;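 also: cells exposed to compound for four days; 0% = vehicle DMSO and 100% = killing by high DMSO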
# [10] = LFS_MB_2R medulloblastoma cell growth inhibition, synergistic combos for chromothripsis tumors, cisplatin combos (AID 1671457); details: LFS_MB_2R medulloblastoma cells, stronger effect = higher value;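 also: cells exposed to compound for four days before readout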
# [11] = MDA-MB-436 breast carcinoma cell growth inhibition, synergistic combos for chromothripsis tumors, BGB or cisplatin combos (AID 1671458; call rule not given here;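 also: cells exposed for 96 hours; 0% = vehicle DMSO and 100% = killing by high DMSO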); details: MDA-MB-436 breast carcinoma growth inhibition, drug combinations, stronger effect = higher value
# [12] = UWB1.289_BRCA1 ovarian cancer growth, cell-based, BGB or cisplatin combinations (AID 1671459); details: UWB1.289 BRCA1 ovarian carcinoma, drug combinations, stronger effect = higher value
# [13] = human astrocyte viability loss, single and combined drugs, cytotoxicity control for chromothriptic childhood tumor combination screen, cell-based, BGB or cisplatin IC20 combos (AID 1671460); details: Human astrocytes, drug combinations, stronger effect = higher value;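 also: cells exposed to compounds for 96 hours before viability readout; 0% = vehicle and 100% = killing control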
# [14] = growth inhibition of BT084 medulloblastoma cells, cell-based, ICGC_MB145, cisplatin and BGB IC40 combos (AID 1671461); details: drug combinations, stronger effect = higher value;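 also: cells exposed to drugs for 96 hours; 0% = vehicle DMSO and 100% = high DMSO full killing control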
# [15] = growth inhibition of RCMB18 medulloblastoma cells, cell-based, cisplatin and BGB IC40 combos (AID 1671462); details: stronger effect = higher value;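 also: cells exposed to compound for four days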
# [16] = growth inhibition of CRL1545 osteosarcoma cells, cell-based, cisplatin and BGB IC20 combos (AID 1671464); details: stronger effect = higher value;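 also: cells exposed to compound for 96 hours before readout; 0% = vehicle DMSO and 100% = high DMSO killing control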
# [17] = at 0.5 µM, stronger effect = higher value
# [18] = measured here: combination with BGB IC20, at 0.005 µM
# [19] = measured here: combination with BGB IC40, at 0.005 µM
# [20] = measured here: combination with BGB IC40, at 0.05 µM
# [21] = measured here: combination with cisplatin, at 0.5 µM, stronger effect = higher value
# [22] = measured here: combination with cisplatin, at 5 µM, stronger effect = higher value
# [23] = measured here: with BGB IC20 combination, at 0.5 µM
# [24] = measured here: with cisplatin IC20 combination, at 0.5 µM
# [25] = measured here: 5 uM single agent, at 5 µM
# [26] = measured here: combination with cisplatin, at 0.5 µM
# [27] = measured here: combination with cisplatin, at 5 µM
# [28] = measured here: with BGB IC20, at 0.5 µM
# [29] = measured here: with BGB IC20, at 5 µM
# [30] = measured here: with cisplatin IC20, at 0.5 µM
# [31] = measured here: with cisplatin IC20, at 5 µM
structure (smiles),measurement,setting,value
Cc1cccnc1CC(C)N(C)C(=O)c1cc(-c2cncnc2)nc2c(C)cccc12 (stereo not drawn),z-score,[1],1.18 (inactive)
CC(C)c1ncc(-c2cc(C(=O)N3CCC(C)(C)C3)c3ccccc3n2)cn1,z-score,[1],2.19 (active)
Cc1nsc(NC(=O)N2CCN(c3ccccc3)CC2C)n1 (stereo not drawn),z-score,[1],2.15 (active)
COc1cc(-c2cccc(C)c2C)nc(N)n1,z-score,[1],-0.335 (inactive)
O=c1cc(-c2ccc(O)cc2)[nH]c(=S)[nH]1,inhibition,[2]; [17],85.3% (active)
same,inhibition,[2]; [18],-1.36%
same,inhibition,[2]; [19],-7.24%
same,inhibition,[2]; [20],-1.51%
same,inhibition,[2]; [21],79.3%
same,inhibition,[2]; [22],3.08%
same,inhibition,"[3]; BGB combo, at 5 µM",-16.4%
same,inhibition,[3]; at 0.5 µM,-17.1% (inactive)
same,inhibition,"[3]; cisplatin combo, at 5 µM",-30.3%
same,inhibition,[3]; [23],-22.1%
same,inhibition,[3]; [24],-12.8%
same,inhibition,"[3]; single agent, at 5 µM",-27.7%
same,inhibition,"[4]; BGB IC20 combo, at 0.005 µM",-9.88%
same,inhibition,"[4]; BGB IC40 combo, at 0.005 µM",-25.6%
same,inhibition,"[4]; BGB IC40 combo, at 0.05 µM",-24.8%
same,inhibition,[4]; at 0.5 µM,-27.2% (inactive)
same,inhibition,"[4]; cisplatin combo, at 0.05 µM",-31.2%
same,inhibition,"[4]; cisplatin combo, at 0.5 µM",-50.4%
same,inhibition,"[4]; cisplatin combo, at 5 µM",-7.23%
same,inhibition,[4]; [25],-15.4%
same,inhibition,[5]; at 0.5 µM,-1.38% (inactive)
same,inhibition,[5]; [20],-3.87%
same,inhibition,[5]; [26],-24.1%
same,inhibition,[5]; [27],1.81%
same,inhibition,[6]; at 0.5 µM,-22.5% (inactive)
same,inhibition,[6]; [28],-21.9%
same,inhibition,[6]; [29],-6.6%
same,inhibition,[6]; [30],-20.1%
same,inhibition,[6]; [31],14%
same,inhibition,"[6]; single agent, at 5 µM",-1.02%
same,inhibition,[7]; at 0.5 µM,-53% (inactive)
same,inhibition,"[7]; measured here: combination with BGB at IC20, at 0.5 µM",-28.7%
same,inhibition,"[7]; measured here: combination with cisplatin at IC20, at 0.5 µM",-91.5%
same,inhibition,[8]; at 0.5 µM,-13.4% (inactive)
same,inhibition,"[8]; measured here: combo with BGB at IC20, at 0.5 µM",-10.4%
same,inhibition,"[8]; measured here: combo with cisplatin at IC20, at 0.5 µM",-24.5%
same,inhibition,[9]; at 0.5 µM,-11.6% (inactive)
same,inhibition,"[9]; measured here: inhibition with BGB combination, at 0.05 µM",-5.24%
same,inhibition,"[9]; measured here: inhibition with cisplatin combination, at 0.05 µM",-19.2%
same,inhibition,[10]; at 0.5 µM,-8.7% (inactive)
same,inhibition,[10]; [26],-16.1%
same,inhibition,[10]; [27],-5.06%
same,inhibition,[11]; at 0.5 µM,-9.32% (inactive)
same,inhibition,"[11]; measured here: BGB combination, at 0.5 µM",-13.5%
same,inhibition,"[11]; measured here: BGB combination, at 5 µM",-8.05%
same,inhibition,"[11]; measured here: cisplatin combination, at 0.5 µM",-15.9%
same,inhibition,"[11]; measured here: cisplatin combination, at 5 µM",-5.07%
same,inhibition,"[12]; BGB combination, concentration series, at 5 µM",-21.3%
same,inhibition,[12]; at 0.5 µM,-19.2% (inactive)
same,inhibition,"[12]; cisplatin combination, concentration series, at 5 µM",2.65%
same,inhibition,[13]; at 0.5 µM,-9.33% (inactive)
same,inhibition,"[13]; measured here: combo with BGB IC20, at 0.5 µM",-17.6%
same,inhibition,"[13]; measured here: combo with cisplatin IC20, at 0.5 µM",-15.4%
same,inhibition,[14]; at 0.5 µM,6.07% (inactive)
same,inhibition,"[14]; cisplatin combination, at 0.5 µM",-1.5%
same,inhibition,"[14]; cisplatin combination, at 5 µM",-121%
same,inhibition,"[14]; measured here: BGB IC40 combination 0.05 uM, at 0.05 µM",27.5%
same,inhibition,"[14]; single agent, at 5 µM",15.9%
same,inhibition,[15]; at 0.5 µM,-1.5% (inactive)
same,inhibition,"[15]; cisplatin combo, at 5 µM",-3.95%
same,inhibition,"[15]; measured here: BGB IC40 combination, at 0.05 µM",-13.5%
same,inhibition,[15]; [26],-10.5%
same,inhibition,"[15]; single agent, at 5 µM",21.7%
same,inhibition,[16]; at 0.5 µM,-18.8% (inactive)
same,inhibition,[16]; [23],-19.4%
same,inhibition,[16]; [24],-20.3%
same,inhibition,"[16]; single agent, at 0.05 µM",0.873%
same,inhibition,"[16]; single agent, at 5 µM",-68.2%
CC(=O)N1CCC(NCCOc2c(C)cccc2Cl)CC1,z-score,[1],-0.35 (inactive)
CC(=O)C1(O)Cc2c(O)c3c(c(O)c2C(OC2CC(N)C(O)C(C)O2)C1)C(=O)c1ccccc1C3=O (stereo not drawn),inhibition,[2]; [17],-11.2% (inactive)
same,inhibition,[2]; [18],-29.5%
same,inhibition,[2]; [19],-38.8%
same,inhibition,[2]; [20],-19.5%
same,inhibition,[2]; [21],-31.3%
same,inhibition,[2]; [22],125%
same,inhibition,"[3]; BGB combo, at 5 µM",99.7%
same,inhibition,[3]; at 0.5 µM,98.4% (active)
same,inhibition,"[3]; cisplatin combo, at 5 µM",99.9%
same,inhibition,[3]; [23],97.4%
same,inhibition,[3]; [24],98.5%
same,inhibition,"[3]; single agent, at 5 µM",99.9%
same,inhibition,"[4]; BGB IC20 combo, at 0.005 µM",97.5%
same,inhibition,"[4]; BGB IC40 combo, at 0.005 µM",95.4%
same,inhibition,"[4]; BGB IC40 combo, at 0.05 µM",100%
same,inhibition,[4]; at 0.5 µM,-42.9% (inactive)
same,inhibition,"[4]; cisplatin combo, at 0.05 µM",100%
same,inhibition,"[4]; cisplatin combo, at 0.5 µM",-43%
same,inhibition,"[4]; cisplatin combo, at 5 µM",-1.78%
same,inhibition,[4]; [25],-14.9%
same,inhibition,[5]; at 0.5 µM,102% (active)
same,inhibition,[5]; [20],73.8%
same,inhibition,[5]; [26],103%
same,inhibition,[5]; [27],106%
same,inhibition,[6]; at 0.5 µM,99.6% (active)
same,inhibition,[6]; [28],99.4%
same,inhibition,[6]; [29],99.7%
same,inhibition,[6]; [30],99.8%
same,inhibition,[6]; [31],99.8%
same,inhibition,"[6]; single agent, at 5 µM",99.9%
